Measurements taken from PubChem BioAssay AID1159580 (chemical genetic matrix, 2015).
The whole screen tested about 5,500 compounds, of which about 2,000 (36%) were called active. Roughly 18% stayed inconclusive and do not appear here. Rule as the data show it: active = normalized growth mostly below about 0.91 (no sharp cut-off); inconclusive = no clear call, values can overlap the other calls; inactive = mostly above about 0.92. This is one part of the list.

Assay: chemical genetic growth profiling, strain panel (AID 1159580);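 also: tested at 20 µM; growth read once vehicle control cultures reached saturation at 30 °C; 1 = growth at the plate median or of vehicle wells; lower values mean less growth of the strain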
Conditions: growth OD

Measured: normalized growth

Cc1onc(-c2ccccc2)c1-c1ccc(S(N)(=O)=O)cc1
inactive: S. cerevisiae deletion strains, locus YJR043C, strain POL32, stronger effect = lower value 0.993 | S. cerevisiae deletion strains, locus YJR075W, strain HOC1, stronger effect = lower value 1 | S. cerevisiae deletion strains, locus YKL009W, strain mrt4, stronger effect = lower value 0.993 | S. cerevisiae deletion strains, locus YKL068W, stronger effect = lower value 1 | S. cerevisiae deletion strains, locus YKL085W, strain MDH1 (second series), stronger effect = lower value 0.996 | S. cerevisiae deletion strains, locus YKL085W, strain MDH1, stronger effect = lower value 0.996 | S. cerevisiae deletion strains, locus YKL160W, strain elf1, stronger effect = lower value 1 | S. cerevisiae deletion strains, locus YKL190W, strain CNB1, stronger effect = lower value 1.01 | S. cerevisiae deletion strains, locus YKR001C, strain vps1, stronger effect = lower value 0.991 | S. cerevisiae deletion strains, locus YKR026C, strain gcn3, stronger effect = lower value 0.987 | S. cerevisiae deletion strains, locus YKR091W, strain srl3, stronger effect = lower value 0.999 | S. cerevisiae deletion strains, locus YLL001W, strain dnm1, stronger effect = lower value 0.994 | S. cerevisiae deletion strains, locus YLL026W, stronger effect = lower value 0.999 | S. cerevisiae deletion strains, locus YLL041C, strain sdh2, stronger effect = lower value 1 | S. cerevisiae deletion strains, locus YLR027C, strain aat2, stronger effect = lower value 1.01 | S. cerevisiae deletion strains, locus YLR039C, strain RIC1, stronger effect = lower value 1 | S. cerevisiae deletion strains, locus YLR058C, strain SHM2, stronger effect = lower value 1.01 | S. cerevisiae deletion strains, locus YLR102C, strain apc9, stronger effect = lower value 0.998 | S. cerevisiae deletion strains, locus YLR221C, strain rsa3, stronger effect = lower value 0.995 | S. cerevisiae deletion strains, locus YLR258W, strain gsy2, stronger effect = lower value 1.01 | S. cerevisiae deletion strains, locus YLR262C, strain YPT6 (second series), stronger effect = lower value 1.01 | S. cerevisiae deletion strains, locus YLR262C, strain YPT6, stronger effect = lower value 0.986 | S. cerevisiae deletion strains, locus YLR268W, strain sec22, stronger effect = lower value 0.99 | S. cerevisiae deletion strains, locus YLR320W, strain mms22, stronger effect = lower value 1 | S. cerevisiae deletion strains, locus YLR330W, strain CHS5, stronger effect = lower value 1.01 | S. cerevisiae deletion strains, locus YLR342W, strain FKS1 (second series), stronger effect = lower value 1 | S. cerevisiae deletion strains, locus YLR342W, strain FKS1, stronger effect = lower value 1 | S. cerevisiae deletion strains, locus YLR357W, strain rsc2, stronger effect = lower value 1.03 | S. cerevisiae deletion strains, locus YLR370C, strain arc18, stronger effect = lower value 0.999 | S. cerevisiae deletion strains, locus YLR371W, strain rom2, stronger effect = lower value 0.998 | S. cerevisiae deletion strains, locus YLR384C, strain iki3, stronger effect = lower value 1.01 | S. cerevisiae deletion strains, locus YLR418C, strain cdc73, stronger effect = lower value 0.963 | S. cerevisiae deletion strains, locus YML016C, strain PPZ1, stronger effect = lower value 1 | S. cerevisiae deletion strains, locus YML032C, strain rad52, stronger effect = lower value 0.996 | S. cerevisiae deletion strains, locus YML120C, strain ndi1, stronger effect = lower value 0.992 | S. cerevisiae deletion strains, locus YML124C, strain tub3, stronger effect = lower value 0.996 | S. cerevisiae deletion strains, locus YMR058W, strain fet3, stronger effect = lower value 1 | S. cerevisiae deletion strains, locus YMR078C, strain ctf18, stronger effect = lower value 1 | S. cerevisiae deletion strains, locus YMR125W, strain sto1, stronger effect = lower value 0.988 | S. cerevisiae deletion strains, locus YMR129W, stronger effect = lower value 0.967 | S. cerevisiae deletion strains, locus YMR205C, strain PFK2, stronger effect = lower value 1 | S. cerevisiae deletion strains, locus YMR223W, strain ubp8, stronger effect = lower value 0.997 | S. cerevisiae deletion strains, locus YMR231W, strain pep5, stronger effect = lower value 1 | S. cerevisiae deletion strains, locus YMR263W, strain SAP30, stronger effect = lower value 1 | S. cerevisiae deletion strains, locus YMR307W, strain GAS1, stronger effect = lower value 0.977 | S. cerevisiae deletion strains, locus YNL067W, strain RPL9B, stronger effect = lower value 1 | S. cerevisiae deletion strains, locus YNL071W, strain lat1, stronger effect = lower value 1.01 | S. cerevisiae deletion strains, locus YNL128W, strain TEP1, stronger effect = lower value 1.01 | S. cerevisiae deletion strains, locus YNL153C, strain GIM3, stronger effect = lower value 1 | S. cerevisiae deletion strains, locus YNL209W, strain ssb2, stronger effect = lower value 0.994 | S. cerevisiae deletion strains, locus YNL233W, strain BNI4, stronger effect = lower value 1.01 | S. cerevisiae deletion strains, locus YNL248C, strain rpa49, stronger effect = lower value 1 | S. cerevisiae deletion strains, locus YNL250W, strain rad50, stronger effect = lower value 0.991 | S. cerevisiae deletion strains, locus YNL271C, strain bni1, stronger effect = lower value 1.01 | S. cerevisiae deletion strains, locus YNL298W, strain CLA4, stronger effect = lower value 0.989 | S. cerevisiae deletion strains, locus YNL307C, strain MCK1, stronger effect = lower value 0.998 | S. cerevisiae deletion strains, locus YNL322C, strain KRE1 (second series), stronger effect = lower value 1.02 | S. cerevisiae deletion strains, locus YNL322C, strain KRE1, stronger effect = lower value 1.01 | S. cerevisiae deletion strains, locus YNR049C, strain mso1, stronger effect = lower value 1 | S. cerevisiae deletion strains, locus YNR052C, strain pop2, stronger effect = lower value 1 | S. cerevisiae deletion strains, locus YOL006C, strain TOP1, stronger effect = lower value 0.992 | S. cerevisiae deletion strains, locus YOL012C, strain htz1 0.783 | S. cerevisiae deletion strains, locus YOL147C, strain pex11, stronger effect = lower value 0.997 | S. cerevisiae deletion strains, locus YOR001W, strain rrp6, stronger effect = lower value 1 | S. cerevisiae deletion strains, locus YOR061W, strain CKA2, stronger effect = lower value 0.998 | S. cerevisiae deletion strains, locus YOR069W, strain VPS5, stronger effect = lower value 1 | S. cerevisiae deletion strains, locus YOR070C, strain gyp1, stronger effect = lower value 0.993 | S. cerevisiae deletion strains, locus YOR080W, strain dia2, stronger effect = lower value 0.998 | S. cerevisiae deletion strains, locus YOR083W, strain WHI5, stronger effect = lower value 0.997 | S. cerevisiae deletion strains, locus YOR106W, strain vam3, stronger effect = lower value 1.01 | S. cerevisiae deletion strains, locus YOR136W, strain idh2, stronger effect = lower value 0.992 | S. cerevisiae deletion strains, locus YOR144C, strain elg1, stronger effect = lower value 1 | S. cerevisiae deletion strains, locus YOR184W, strain ser1, stronger effect = lower value 0.992 | S. cerevisiae deletion strains, locus YOR265W, strain rbl2, stronger effect = lower value 1 | S. cerevisiae deletion strains, locus YOR270C, strain vph1, stronger effect = lower value 1.01 | S. cerevisiae deletion strains, locus YOR290C, strain snf2, stronger effect = lower value 1.01 | S. cerevisiae deletion strains, locus YOR316C, strain cot1, stronger effect = lower value 0.991 | S. cerevisiae deletion strains, locus YPL051W, strain arl3, stronger effect = lower value 1.01 | S. cerevisiae deletion strains, locus YPL055C, strain LGE1, stronger effect = lower value 1.01 | S. cerevisiae deletion strains, locus YPL078C, strain atp4, stronger effect = lower value 0.996 | S. cerevisiae deletion strains, locus YPL106C, strain sse1, stronger effect = lower value 0.984 | S. cerevisiae deletion strains, locus YPL240C, strain hsp82, stronger effect = lower value 0.991 | S. cerevisiae deletion strains, locus YPL241C, strain CIN2, stronger effect = lower value 1 | S. cerevisiae deletion strains, locus YPR119W, strain clb2, stronger effect = lower value 1 | S. cerevisiae deletion strains, locus YPR141C, strain kar3, stronger effect = lower value 0.996 | S. cerevisiae deletion strains, locus YPR163C, strain tif3, stronger effect = lower value 0.991 | S. cerevisiae deletion strains, locus YPR167C, strain met16, stronger effect = lower value 0.995 | S. cerevisiae deletion strains, strain wtn01, stronger effect = lower value 0.985 | S. cerevisiae strains, strain wild type, stronger effect = lower value 0.999
